Results filed as inconclusive are left out. Unmarked numbers belong to inactive results. Calls of active or inactive are those of the source. The call rests on the fitted dose curve; in most records, active means well fitted inhibition curve with a large enough effect; inconclusive means small, poorly fitted or top-dose-only effect, or effect the other way; inactive means flat fitted curve, though single readings scatter.
These molecules were tested against Ubiquitin carboxyl-terminal hydrolase 2 (Homo sapiens) (UniProt O75604) (assay: Confirmation Assay for Inhibitors of Ubiquitin-specific Protease USP2a Using CHOP2 as the Reporter). Settings: USP2 core, Ub-CHOP2 coupled reporter fluorescence; series mostly up to 38.3 µM; activity change, negative = inhibition: at the top concentration.
Chain of Ubiquitin carboxyl-terminal hydrolase 2 (Homo sapiens) (O75604 whole entry, looked up): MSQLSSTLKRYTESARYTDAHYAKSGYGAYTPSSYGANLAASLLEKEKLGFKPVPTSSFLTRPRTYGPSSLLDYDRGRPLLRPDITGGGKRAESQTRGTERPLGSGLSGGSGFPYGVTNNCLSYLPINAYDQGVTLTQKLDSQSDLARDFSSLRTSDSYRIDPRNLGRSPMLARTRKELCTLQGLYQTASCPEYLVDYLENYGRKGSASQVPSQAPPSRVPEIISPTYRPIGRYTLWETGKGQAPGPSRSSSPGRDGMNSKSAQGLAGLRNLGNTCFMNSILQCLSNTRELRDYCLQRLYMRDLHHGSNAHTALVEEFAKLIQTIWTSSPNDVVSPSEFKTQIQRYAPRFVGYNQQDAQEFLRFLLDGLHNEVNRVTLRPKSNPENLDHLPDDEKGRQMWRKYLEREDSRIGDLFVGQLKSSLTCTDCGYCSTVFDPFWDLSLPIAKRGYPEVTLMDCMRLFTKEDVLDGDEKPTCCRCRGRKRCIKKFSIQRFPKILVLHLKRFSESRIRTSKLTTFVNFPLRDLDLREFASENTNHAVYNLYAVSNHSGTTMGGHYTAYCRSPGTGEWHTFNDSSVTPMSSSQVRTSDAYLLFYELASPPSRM
Method in brief: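 Ub-CHOP2 cleavage coupled to reporter activation was read by fluorescence after 60 min at RT, with 25 nM final Ub-CHOP2 and substrate. Enzyme (10 nM final USP2 core) first sat 30 min with compound; data were normalized to NEM and fitted to concentration-response curves.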
With `O=C(N/N=C1\CC(c2ccccc2)Oc2ccccc21)c1ccc(O)cc1` (configuration not stated) the “activity change, negative = inhibition” value was 1.02%. For `CCOC(=O)COc1c(OC)cc(Cl)cc1C1Nc2ccccc2C(=O)N1c1ccccc1` (configuration not stated), the “activity change, negative = inhibition” value was 2.24%. `O=C(NCC(c1cccnc1)N1CCN(c2ccc(F)cc2)CC1)OCc1ccccc1` (configuration not stated) was tested, and the “activity change, negative = inhibition” value was 3.62%. For `Cc1csc(NC(=O)CCn2c(=O)sc3ccccc32)n1`, the “activity change, negative = inhibition” value was -5.5%. In the case of `N#CNC(=Nc1cccc(F)c1)SCc1cccc(F)c1`, the “activity change, negative = inhibition” value is reported as -0.652%. `CC(C)(C)C1CCc2nc(NC(=O)Cc3cn4ccsc4n3)sc2C1` (configuration not stated) was tested, and the “activity change, negative = inhibition” value was -5.16%. In the case of `C=CC[C@@H](CC(=O)N(CCO)Cc1ccccc1)C(=O)NCCOC(=O)[C@H](CC=C)CC(=O)OC(C)(C)C`, the “activity change, negative = inhibition” value is reported as -0.238%. For `O=C(CSc1ncccc1-c1nc2ccccc2[nH]1)Nc1ccc2c(c1)OCCO2`, the “activity change, negative = inhibition” value was -2.15%. `O=C(OCc1ccccc1)C1CCCN1C(=O)c1cccs1` (configuration not stated) was tested, and the “activity change, negative = inhibition” value was 4.71%. `CSC1=NCCN1C(=O)Cc1ccc(F)cc1` was tested, and the “activity change, negative = inhibition” value was -3.7%. With `CC1=NC(C(F)(F)F)(C(F)(F)F)C2=C(CC(C)(C)CC2=O)N1Cc1ccco1` the “activity change, negative = inhibition” value was -1.12%. `CCCc1cc(=O)oc2cc(C)c(CN3CCCC3)c(O)c12` was tested, and the “activity change, negative = inhibition” value was -1.5%. For `Cn1cccc1CC(=O)N/N=C/C=C/c1ccco1`, the “activity change, negative = inhibition” value was -10.7%. In the case of `CCC(C)(C(=O)NC1CCCCC1)N(C(=O)C1CCC(=O)N1)c1ccccc1` (configuration not stated), the “activity change, negative = inhibition” value is reported as -1.54%. In the case of `O=C(CSc1nc(O)cc(=O)n1-c1ccccc1)NC1CCCCC1`, the “activity change, negative = inhibition” value is reported as 1.96%. `CCNc1sc(C(=O)c2cccs2)c(N)c1-c1nc2ccccc2s1` was tested, and the “activity change, negative = inhibition” value was -0.21%. For `C#CCOCCOCCOCCNc1nc(N2CCN(C(=O)CCCCCCCCCCNC(=O)[C@H]([C@@H](C)CC)n3cc(CCCCCN)nn3)CC2)nc(N2CCN(C(=O)CCCCCCCCCCNC(=O)[C@H](CCCCN)n3cc(CCCC(=O)O)nn3)CC2)n1`, the Potency was 13.1 µM (active). With `CC(C)C(C(=O)O)N1C(=O)/C(=C/C=C/c2ccco2)SC1=S` (configuration not stated) the Potency was 6.56 µM (active). For `COC(=O)c1[nH]c2cc(OC)ccc2c1N`, the “activity change, negative = inhibition” value was 3.18%. For `N#Cc1c(NC(=O)CSc2ncnc3sccc23)oc(-c2ccco2)c1-c1ccco1`, the Potency was 13.1 µM (active). In the case of `COc1ccc2[nH]c(=O)c(CN(Cc3ccco3)Cc3nnnn3Cc3ccccc3)cc2c1`, the “activity change, negative = inhibition” value is reported as -0.234%. For `CCCCCCCCCCC[N+](C)(C)CC/C=C1/c2ccccc2Sc2ccc(Cl)cc21`, the Potency was 9.27 µM (active).

— PubChem BioAssay AID493168 (National Center for Advancing Translational Sciences (NCATS), 2011)
Further: nearly all actives have a fitted effect of over 55% in size.
Potency means the concentration at half of the fitted maximal effect.
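Wherever activity change, negative = inhibition is given: plate controls were DMSO wells for no effect and full inhibition by NEM control for full effect.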
